From PubChem
AmpC detergent: blocks E. coli AmpC beta-lactamase in detergent assay; 370,000 compounds, 0.041% hits; P00811; Potency, µM (series often up to 114 µM), usual class: inhibitors; AmpC hydrolysis of nitrocefin, absorbance 480 nm, 0.01% Triton; further: nearly all actives have a fitted effect of over 25% in size
Target sequence (P00811 whole entry, looked up): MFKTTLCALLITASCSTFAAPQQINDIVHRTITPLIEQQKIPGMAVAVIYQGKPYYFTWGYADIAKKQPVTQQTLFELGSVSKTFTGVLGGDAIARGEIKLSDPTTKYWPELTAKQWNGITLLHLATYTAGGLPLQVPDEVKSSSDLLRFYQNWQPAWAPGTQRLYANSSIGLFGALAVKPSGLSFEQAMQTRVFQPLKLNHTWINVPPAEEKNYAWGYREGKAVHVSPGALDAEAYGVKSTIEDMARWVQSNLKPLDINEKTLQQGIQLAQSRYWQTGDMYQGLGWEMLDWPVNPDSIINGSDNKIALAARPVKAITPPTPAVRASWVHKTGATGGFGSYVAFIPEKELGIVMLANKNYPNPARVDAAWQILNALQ
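20 mM phosphate pH 7.0 + 0.01% (detergent screen) or 0.0001% Triton X-100; 5.3 nM AmpC reagent; cpd preinc 15 min RT; nitrocefin (800 uM stock) to start; A480 q20 s × 4 min; Activity was normalised to no-enzyme and no-compound control wells.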
Sm TGR inh: S. mansoni TGR enzyme inhibition; Q962Y6; purified TGR, DTNB reduction, TNB absorbance 405 nm; Potency, µM (titrated, usually from 114 µM), most hits filed as inhibitors; 360,000 compounds, 3% hits; AID 485364; further: nearly all actives have a fitted effect of over 60% in size
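Kinetic colorimetric format: TGR-catalysed, NADPH-driven DTNB reduction monitored via TNB absorbance. Enzyme dispensed at 20 nM; compound exposure 15 min at room temperature before reaction start.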
AmpC no deterg: AmpC beta-lactamase inhibition without detergent. Potency, µM (series often up to 57.1 µM), hits mostly inhibitors. AmpC nitrocefin hydrolysis, absorbance 480 nm, 0.0001% Triton. 330,000 compounds, 0.52% hits. AID 485341; further: nearly all actives have a fitted effect of over 20% in size
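AmpC (5.3 nM in the dispensed reagent) in 20 mM phosphate pH 7.0 with 0.01% (detergent screen) or 0.0001% Triton X-100 was preincubated with compounds for 15 min at room temperature. Nitrocefin was then added from an 800 uM solution, and hydrolysis was followed at 480 nm.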
Each line names hits and unclear results; the compound was inactive in the other large screens. An excerpt weighted towards active compounds, which were near 3.3% of everything screened. The call rests on the fitted dose curve; in most records, active means well fitted curve in the direction sought with a large enough effect; inconclusive means small, poorly fitted or top-dose-only effect, or another doubt; inactive means no such curve, though single readings can be large; an effect the other way counts as inactive or inconclusive.

CN1CCN(C(=O)c2cc3nc(-c4ccco4)cc(C(F)(F)F)n3n2)CC1	none
O=C(O)C1C2C=CC(C2)C1C(=O)Nc1ccc2c(c1)OCCO2 (stereo not drawn)	none
CC(=O)OCC1=C(C(=O)O)N2C(=O)C(NC(=O)c3ccc(COc4cccc(Cl)c4Cl)o3)C2SC1 (stereo not drawn)	Sm TGR inh 20µM
CCN1/C(=C/C=C/C=C/c2sc3ccccc3[n+]2CC)Sc2ccccc21	AmpC detergent inconclusive, Sm TGR inh 50µM
O=C(O)COc1ccccc1C(Nc1cccnc1)c1cc(Cl)c2cccnc2c1O (stereo not drawn)	Sm TGR inh 1µM
Cc1oc(C)c2c(=O)cc(-c3ccc4c(c3)OCO4)cc(OC(=O)c3ccccc3Br)c12	Sm TGR inh 45µM (no result: AmpC no deterg)
Cc1cc(C)cc(N2C(=O)CSC23C(=O)N(CC(=O)NC2CCCCC2)c2ccccc23)c1 (stereo not drawn)	none (no result: AmpC no deterg)
Cc1cc(O)c(Sc2ncn[nH]2)cc1NS(=O)(=O)c1ccc(Cl)cc1	none
O=C(O)c1cccc(NC(=S)NC(=O)c2ccc(-c3ccc(Cl)cc3)o2)c1	Sm TGR inh 20µM
Cc1cccc(N(C)C(=O)C2CCC(CNS(=O)(=O)c3cccc4nsnc34)CC2)c1 (stereo not drawn)	none (no result: AmpC no deterg)
CCOc1ccc(CC(=O)NCCc2sc3nc(-c4ccc(F)cc4)nn3c2C)cc1	none (no result: AmpC no deterg)
CC(=O)c1cc(-c2ccc(F)cc2)n(CC(=O)NC2CCC(C)CC2)c1C (stereo not drawn)	none (no result: AmpC no deterg)
NS(=O)(=O)c1ccc(CCNC(=O)CCS(=O)(=O)c2ccc(Br)cc2)cc1	none
COc1ccc(-c2oc3ncn4nc(COc5c(C)cccc5C)nc4c3c2-c2ccc(OC)cc2)cc1	none (no result: AmpC no deterg)
O=S1(=O)NC(c2ccccc2)CC(CC2CCCCC2)O1 (stereo not drawn)	AmpC no deterg 8.9µM
COc1ccc2oc(=O)c(C(=O)N3CCN(C(=O)c4ccccc4)CC3)cc2c1	AmpC detergent inconclusive
Cc1ccccc1-c1nc(CS(=O)CC(=O)NCc2ccc3c(c2)OCO3)c(C)o1 (stereo not drawn)	Sm TGR inh inconclusive
COc1ccc(CN2CCN(c3nc4ccccc4s3)CC2)cc1	none
CCCS(=O)(=O)N1CC(=O)N(c2cc(C)cc(C)c2)C(C)(C(=O)NC2CCCCCC2)C1 (stereo not drawn)	none (no result: AmpC no deterg)
Cc1ccc(SCc2[nH]nc3c2C(c2ccco2)C(C#N)=C(N)O3)cc1 (stereo not drawn)	AmpC detergent inconclusive, Sm TGR inh inconclusive
CCOc1ccc(NC(=O)COc2ccc(S(=O)(=O)NC3CCCCC3)cc2)cc1	none (no result: AmpC no deterg)
CCS(=O)(=O)c1ncc(N(Cc2ccco2)Cc2sccc2C)c(C(=O)Nc2cc(C)ccc2C)n1	none (no result: AmpC no deterg)
COc1ccc(CNC(=O)c2ccc3nc(-c4ccc(F)cc4)c(-c4ccc(F)cc4)nc3c2)cc1	none (no result: AmpC no deterg)
CCC(Cc1ccccc1)NC(=O)/C=C/c1ccco1 (stereo not drawn)	AmpC detergent inconclusive, Sm TGR inh 10µM
O=S(=O)(Cc1ccccc1)Cc1cnc(Cl)s1	Sm TGR inh 40µM
O=C(CC(c1ccc(F)cc1)c1ccco1)N1CCCC1 (stereo not drawn)	Sm TGR inh 14µM
CCOCCCNC(=O)c1cc2c(=O)n(C)c3ccccc3c2n1C	none (no result: AmpC no deterg)
COc1ccccc1-c1c(C)nn2c(N3CCC(C)CC3)cc(C)nc12	none
Cc1ccc(OCCOc2cccc(C=C3C(=O)NC(=O)NC3=O)c2)c(C)c1	Sm TGR inh inconclusive
CCc1ccccc1NC(=O)N1CC(CC)Oc2ccc(Cl)cc21 (stereo not drawn)	none (no result: AmpC no deterg)
Cc1cccc(-n2cc(-c3ccccc3)c3c(NC(C)C)ncnc32)c1	none (no result: AmpC no deterg)
COc1ccc(-c2onc(C)c2C)cc1S(=O)(=O)NCc1ccc(C)o1	none (no result: AmpC no deterg)
Cc1ccc(S(=O)(=O)Cn2nnnc2CN(Cc2ccco2)CC2CCCO2)cc1 (stereo not drawn)	AmpC detergent inconclusive, Sm TGR inh 28µM
CCOC(=O)c1cc2c(=O)n3ccccc3nc2n(Cc2ccco2)c1=NC(=O)c1ccc(OCC)cc1	none (no result: AmpC no deterg)
Cc1ccc(CNC(=O)CCN2C(=O)COc3ccc(C)cc32)cc1	none (no result: AmpC no deterg)
O=C(O)CCc1ccc(-c2ccc(Br)cc2)o1	Sm TGR inh 7.9µM
O=C(O)c1cccc(NC2=C(Cl)C(=O)c3ccccc3C2=O)c1	Sm TGR inh 1.6µM
Cc1c(CCC(=O)NCc2cccc(Cl)c2)c(=O)oc2c(C)c(O)ccc12	none (no result: AmpC no deterg)
COc1ccc(S(=O)(=O)NCCc2csc(-c3cccc(F)c3)n2)cc1OC	none (no result: AmpC no deterg)
CCOc1ccc(OCC)c(NC(=O)c2csc3c2CCCC3)c1	none (no result: AmpC no deterg)
Cc1ccc(CCNC(=O)c2cc(S(=O)(=O)N3CCOCC3)cn2C)cc1	none
Cc1ccccc1NC(=O)Cn1c(=O)n(CCCC(=O)NCc2ccc3c(c2)OCO3)c(=O)c2ccccc21	none (no result: AmpC no deterg)
CCCCC1=CC2=C(c3ccco3)C(=O)C(C)(OC(=O)c3ccc(OC)cc3)C(=O)C2=CN1CCN1CCOCC1 (stereo not drawn)	Sm TGR inh 45µM
CNS(=O)(=O)c1cc(-c2nnc(Nc3cc(C)ccc3C)c3ccccc23)ccc1C	none (no result: AmpC no deterg)
N#Cc1c(SCC(=O)Nc2nccs2)nc2c(c1-c1ccco1)CCCC2	Sm TGR inh 45µM
COc1ccc(C2C=C(c3cccs3)Nc3nc(CCCO)nn32)cc1 (stereo not drawn)	Sm TGR inh 40µM
COc1cccc(CNC(=O)c2ccc3nc(-c4ccc(F)cc4)c(-c4ccc(F)cc4)nc3c2)c1	none (no result: AmpC no deterg)
CN(/N=C/c1ccc(Br)o1)C1=NS(=O)(=O)c2ccccc21	Sm TGR inh 45µM
COc1ccc(CCn2c(O)cc3nn(-c4nc5ccccc5s4)c(=O)c-3c2C)cc1	AmpC no deterg 10µM
CCCCN(CCCC)CCNC(=O)Cn1nc(CC)n2c(cc3sccc32)c1=O	none (no result: AmpC no deterg)
CCn1cc(C(=O)N2CCN(c3ccccc3)CC2)c(=O)c2cc(S(=O)(=O)N3CCC(C)CC3)ccc21	none (no result: AmpC no deterg)
COc1cc(C(=O)NCc2ccc3c(c2)CCN3C(=O)c2ccncc2)cc(OC)c1OC	none (no result: AmpC no deterg)
CCOC(=O)/C(C#N)=C/C1=C(N2CCOCC2)CC(C)(C)OC1	Sm TGR inh 28µM
CCOC(=O)c1ccccc1NC(=O)CN1C(=O)CCS(=O)(=O)c2ccccc21	Sm TGR inh 39.8µM
C=CCn1c(=NC(=O)c2cccs2)sc2cccc(OC)c21	none
CCCCN1C(=O)/C(=C/C=C2\Oc3ccccc3N2CC)SC1=S	none
Cc1cccc(NC(=O)CCC(=O)OCC(=O)c2ccc(Oc3ccc([N+](=O)[O-])cc3)cc2)c1	AmpC detergent inconclusive, Sm TGR inh 40µM
CCOc1ccccc1CNS(=O)(=O)c1ccc(-c2coc(C)n2)cc1	none (no result: AmpC no deterg)
CCOc1ccccc1NC(=O)c1nn(-c2ccc(C)cc2)c(=O)n(C)c1=O	none (no result: AmpC no deterg)
O=C1NC(=O)C(=Cc2ccc(OCCOc3ccc([N+](=O)[O-])cc3)cc2)C(=O)N1	Sm TGR inh 16µM
